From PubChem BioAssay (NCATS)
Results filed as inconclusive are left out. A call without a number means that no potency is given here. Active and inactive are the calls of the source. Unless noted, calls follow the shape of the dose curve; as a rule, active = well fitted curve in the direction sought with a large enough effect; inconclusive = small, poorly fitted or top-dose-only effect, or another doubt; inactive = no such curve, though single readings can be large; an effect the other way counts as inactive or inconclusive.

Key:
[1] = biological target: 3',5'-cyclic-AMP phosphodiesterase 4B (Homo sapiens) (UniProt Q07343); experiment: qHTS Assay for Inhibitors of PDE-IV (AID 607; active = well fitted activation curve with a large enough effect in the main read-out, with a control signal flat, not every such curve was filed as active)
Outline: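 ACTOne HEK293 cells carry a modified cAMP-gated CNG channel and express endogenous PDE4; plated 1000 cells/well, compounds up to 22.9 uM final. Membrane-potential dye fluorescence (ex 535/em 590) was read; parental cells received 10 uM forskolin + 100 uM RO 20-1724.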

[2] = biological target: Guanine nucleotide-binding protein G(i) subunit alpha-1 (Homo sapiens) (UniProt P63096); experiment: qHTS Assay for Inhibitors of RGS12 GoLoco Motif Activity (Green Fluorophore) (AID 879); also: potency is read from the fitted curve at half-maximal effect
Outline: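 A drop in FITC polarization marked displacement of the FITC-tagged RGS12 GoLoco peptide (10 nM) from Gαi1 (50 nM). Compounds were incubated 10 min at room temperature in Tris pH 7.5 buffer containing 150 mM NaCl, 0.1 mM GDP and 0.05% NP40; unlabeled peptide titration served as control.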

[3] = biological target: Cytochrome P450 3A4 (Homo sapiens) (UniProt P08684); experiment: qHTS Assay for Activators of Cytochrome P450 3A4 (AID 885); also: nearly all actives have a fitted effect of over 65% in size
Outline: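 CYP3A4 activity: Luciferin-PPXE O-dealkylation, 25uM substrate, 200mM KPO4, RT throughout. Read-out is luciferase luminescence; higher values reflect activation.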

[4] = biological target: Cytochrome P450 2C9 (Homo sapiens) (UniProt P11712); experiment: qHTS Assay for Inhibitors and Substrates of Cytochrome P450 2C9 (AID 883); also: nearly all actives have a fitted effect of over 60% in size; also: potency is read from the fitted curve at half-maximal effect
Outline: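 A luminogenic readout tracked human CYP2C9 (10nM) converting deoxyluciferin (100uM, at KM) in 25mM KPO4 during 60 min at 37C with regenerated NADPH. Values normalized to 57uM sulphaphenazole as complete inhibition.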

[5] = biological target: Cytochrome P450 3A4 (Homo sapiens) (UniProt P08684); experiment: qHTS Assay for Inhibitors and Substrates of Cytochrome P450 3A4 (AID 884); also: nearly all actives have a fitted effect of over 50% in size; also: potency is read from the fitted curve at half-maximal effect
Outline: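 Luminescent readout of luciferin produced by CYP3A4 (20 nM) dealkylation of Luciferin-PPXE, 25 uM (its KM). NADPH-driven reaction ran 60 min at RT after 10 min compound preincubation; data scaled to 57 uM ketoconazole as 100% inhibition.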

[6] = biological target: Cytochrome P450 2D6 (Homo sapiens) (UniProt P10635); experiment: qHTS Assay for Inhibitors and Substrates of Cytochrome P450 2D6 (AID 891); also: nearly all actives have a fitted effect of over 60% in size; also: potency is read from the fitted curve at half-maximal effect
Outline: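 Luminescent read-out of luciferin formed by 5 nM human CYP2D6 demethylating 30 uM Luciferin-ME EGE (Km level) over 60 min at room temperature after NADPH regeneration addition. Data normalized to full inhibition by 1.43 uM quinidine.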

Sequence of Cytochrome P450 2D6 (Homo sapiens) (P10635 whole entry, looked up): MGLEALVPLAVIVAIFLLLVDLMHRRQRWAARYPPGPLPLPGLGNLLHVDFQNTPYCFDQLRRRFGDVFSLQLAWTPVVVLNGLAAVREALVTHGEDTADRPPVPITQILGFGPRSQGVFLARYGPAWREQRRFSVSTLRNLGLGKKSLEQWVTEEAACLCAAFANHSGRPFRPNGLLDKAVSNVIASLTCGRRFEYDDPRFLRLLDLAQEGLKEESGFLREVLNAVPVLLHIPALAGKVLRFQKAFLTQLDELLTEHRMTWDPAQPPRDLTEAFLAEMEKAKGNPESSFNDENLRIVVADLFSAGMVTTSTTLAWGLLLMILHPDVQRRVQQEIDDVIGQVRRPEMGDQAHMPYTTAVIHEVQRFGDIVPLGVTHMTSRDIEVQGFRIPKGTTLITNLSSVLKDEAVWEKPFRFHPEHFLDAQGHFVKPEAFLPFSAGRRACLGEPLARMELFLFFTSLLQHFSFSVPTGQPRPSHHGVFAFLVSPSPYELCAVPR
Sequence of Cytochrome P450 3A4 (Homo sapiens) (P08684 whole entry, looked up): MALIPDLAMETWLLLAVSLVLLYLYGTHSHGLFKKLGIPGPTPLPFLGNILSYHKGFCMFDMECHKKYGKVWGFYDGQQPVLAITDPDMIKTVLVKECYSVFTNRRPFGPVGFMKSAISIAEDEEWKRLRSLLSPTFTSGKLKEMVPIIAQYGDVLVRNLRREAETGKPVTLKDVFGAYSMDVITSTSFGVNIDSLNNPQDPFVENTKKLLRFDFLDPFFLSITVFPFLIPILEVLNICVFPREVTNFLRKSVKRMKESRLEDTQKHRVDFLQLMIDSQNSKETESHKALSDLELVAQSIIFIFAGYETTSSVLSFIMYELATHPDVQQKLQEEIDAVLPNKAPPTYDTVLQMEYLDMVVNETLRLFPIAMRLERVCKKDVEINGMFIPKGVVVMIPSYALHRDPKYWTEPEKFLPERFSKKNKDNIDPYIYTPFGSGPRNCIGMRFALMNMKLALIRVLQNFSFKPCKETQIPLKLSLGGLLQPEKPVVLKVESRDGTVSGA
Sequence of Guanine nucleotide-binding protein G(i) subunit alpha-1 (Homo sapiens) (P63096 whole entry, looked up): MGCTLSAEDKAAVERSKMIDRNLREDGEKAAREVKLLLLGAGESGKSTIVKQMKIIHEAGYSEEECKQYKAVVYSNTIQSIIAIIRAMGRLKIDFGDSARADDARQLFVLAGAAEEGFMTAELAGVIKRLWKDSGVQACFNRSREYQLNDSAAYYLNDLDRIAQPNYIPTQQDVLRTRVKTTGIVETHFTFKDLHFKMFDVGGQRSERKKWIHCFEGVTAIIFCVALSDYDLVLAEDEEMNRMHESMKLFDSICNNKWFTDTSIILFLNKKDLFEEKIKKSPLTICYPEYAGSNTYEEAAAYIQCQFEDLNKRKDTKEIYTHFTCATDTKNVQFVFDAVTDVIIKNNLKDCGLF
Sequence of 3',5'-cyclic-AMP phosphodiesterase 4B (Homo sapiens) (Q07343 whole entry, looked up): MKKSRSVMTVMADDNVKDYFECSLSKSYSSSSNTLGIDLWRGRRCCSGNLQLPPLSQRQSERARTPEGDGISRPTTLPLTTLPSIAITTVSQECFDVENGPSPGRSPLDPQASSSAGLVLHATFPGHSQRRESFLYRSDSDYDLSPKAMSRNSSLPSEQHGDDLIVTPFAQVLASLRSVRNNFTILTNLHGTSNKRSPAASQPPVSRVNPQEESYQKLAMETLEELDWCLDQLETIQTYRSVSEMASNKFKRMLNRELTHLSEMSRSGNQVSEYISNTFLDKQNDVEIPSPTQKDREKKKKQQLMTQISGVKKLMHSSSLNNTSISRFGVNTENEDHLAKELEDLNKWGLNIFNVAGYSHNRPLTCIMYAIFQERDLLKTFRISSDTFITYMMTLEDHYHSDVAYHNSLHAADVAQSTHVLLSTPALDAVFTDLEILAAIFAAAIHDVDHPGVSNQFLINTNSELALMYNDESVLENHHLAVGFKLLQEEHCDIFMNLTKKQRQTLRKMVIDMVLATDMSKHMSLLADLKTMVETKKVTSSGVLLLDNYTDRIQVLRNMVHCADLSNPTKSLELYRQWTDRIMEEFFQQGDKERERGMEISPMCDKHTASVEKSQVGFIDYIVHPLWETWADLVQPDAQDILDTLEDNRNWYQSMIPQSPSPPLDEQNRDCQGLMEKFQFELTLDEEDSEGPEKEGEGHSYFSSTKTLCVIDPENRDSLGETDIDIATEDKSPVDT
Sequence of Cytochrome P450 2C9 (Homo sapiens) (P11712 whole entry, looked up): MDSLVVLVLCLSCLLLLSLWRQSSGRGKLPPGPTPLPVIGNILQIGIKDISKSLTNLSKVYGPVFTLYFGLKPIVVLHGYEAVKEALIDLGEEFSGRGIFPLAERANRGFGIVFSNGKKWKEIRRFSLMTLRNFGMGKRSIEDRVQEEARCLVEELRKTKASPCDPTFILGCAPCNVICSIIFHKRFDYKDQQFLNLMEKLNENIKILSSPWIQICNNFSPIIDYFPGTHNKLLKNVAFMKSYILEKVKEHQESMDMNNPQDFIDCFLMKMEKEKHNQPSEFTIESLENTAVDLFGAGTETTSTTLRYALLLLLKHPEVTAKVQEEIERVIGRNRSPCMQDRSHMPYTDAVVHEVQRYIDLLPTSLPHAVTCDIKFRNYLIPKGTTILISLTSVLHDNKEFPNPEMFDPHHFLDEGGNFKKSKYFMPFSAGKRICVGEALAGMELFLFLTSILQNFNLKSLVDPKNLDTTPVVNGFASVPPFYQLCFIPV

CCCOC(=O)c1c(-c2ccccc2)nc(CC)c(C(=O)SCC)c1CCC
Potency [1]: inactive | Potency [2]: inactive | Potency [3]: inactive

Cc1cccc(C(=O)NCN2CCN(c3ccccc3C#N)CC2)c1
Potency [1]: inactive | Potency [2]: inactive | Potency [3]: inactive

C[N+](C)(C)CC=O
Potency [2]: inactive

COC(=O)[C@H](NC(=O)c1cc(-c2ccccc2)nc2ccccc12)c1ccccc1
Potency [2]: inactive

CCN(CC)CCOC(=O)c1cc(Cl)c(N)cc1OC
Potency [2]: inactive | Potency [4]: inactive | Potency [5]: inactive | Potency [3]: inactive

COc1cc(CNC(=O)CCCCCCC(C)C)ccc1O
Potency [2]: inactive

NCCCCN=C(N)N
Potency [2]: inactive

O=C(O)C1=CCCN(CCON=C(c2ccccc2)c2ccccc2)C1
Potency [2]: inactive

NC(N)=NC(N)=Nc1cccc(Cl)c1
Potency [2]: inactive | Potency [4]: inactive | Potency [5]: inactive | Potency [3]: inactive

NC1(C(=O)O)CC1
Potency [2]: inactive

CCCCCCCC/C=C\CCCCCCCC(=O)NCCc1ccc(O)c(O)c1
Potency [2]: inactive | Potency [4]: 1.58 µM (active) | Potency [5]: 3.16 µM (active) | Potency [3]: inactive

CSC(=N)N
Potency [1]: inactive | Potency [6]: 0.0501 µM (active)

NS(=O)(=O)c1cccc2c1c([N+](=O)[O-])cc1nc(O)c(O)nc12
Potency [2]: inactive

N#Cc1cc2nc(O)c(O)nc2cc1[N+](=O)[O-]
Potency [2]: inactive | Potency [4]: inactive

CCCc1c(-c2ccc(O)cc2)nn(-c2ccc(O)cc2)c1-c1ccc(O)cc1
Potency [2]: inactive | Potency [4]: 3.16 µM (active) | Potency [5]: 2.51 µM (active) | Potency [3]: inactive | Potency [6]: 39.8 µM (active)

Cc1cc2c(cc1Cl)N(C(=O)Nc1ccnc3ccccc13)CC2
Potency [2]: inactive

NOCC(=O)O
Potency [2]: inactive

CC[C@H](NC(=O)c1c(C)c(-c2ccccc2)nc2ccccc12)c1ccccc1
Potency [2]: inactive | Potency [4]: 12.6 µM (active) | Potency [6]: inactive

O=C(O)C1=CC(=C(c2ccc(O)c(C(=O)O)c2)c2ccc(O)c(C(=O)O)c2)C=CC1=O
Potency [2]: 15.8 µM (active) | Potency [5]: inactive

CC[N+](CC)(CC)CC(=O)Nc1c(C)cccc1C
Potency [2]: inactive | Potency [4]: inactive

CCCC(=O)NCCc1c2n(c3ccc(OC)cc13)CCCc1ccccc1-2
Potency [2]: inactive

CC(=O)N[C@@H](Cc1c[nH]c2ccccc12)C(=O)OCc1cc(C(F)(F)F)cc(C(F)(F)F)c1
Potency [2]: inactive | Potency [4]: 12.6 µM (active)

O=C(O)c1cccnc1C(=O)O
Potency [2]: inactive | Potency [4]: inactive | Potency [5]: inactive | Potency [6]: inactive

COc1ccccc1N1CCN(CCCNc2c(C)c(=O)n(C)c(=O)n2C)CC1
Potency [2]: inactive

NC(N)=NC(N)=Nc1ccccc1
Potency [2]: inactive | Potency [4]: inactive | Potency [5]: inactive | Potency [6]: inactive

COc1ccc(NC(=O)c2ccc(-c3ccc(-c4noc(C)n4)cc3C)cc2)cc1N1CCN(C)CC1
Potency [2]: inactive | Potency [4]: 7.94 µM (active) | Potency [5]: inactive

O=C1Nc2ccc(I)cc2/C1=C/c1cc(Br)c(O)c(Br)c1
Potency [2]: inactive

Nn1nnc2ccccc21
Potency [2]: inactive

COc1ccc(-c2ccc(N)[n+](CCCC(=O)O)n2)cc1
Potency [2]: inactive

Cn1c(=O)c2[nH]c(-c3ccc(S(=O)(=O)O)cc3)nc2n(C)c1=O
Potency [2]: inactive

Nc1nc2[nH]c(=O)cnc2c(=O)[nH]1
Potency [2]: inactive

CCCCCCCCCCCCCCSCC(=O)O
Potency [2]: inactive

O=c1ccc2c(OCCCCc3ccccc3)c3ccoc3cc2o1
Potency [2]: inactive

CC(N)=O
Potency [2]: inactive

O=C(O)Cc1c[nH]c2ccc(O)cc12
Potency [2]: inactive | Potency [4]: inactive

N[C@@H](CS(=O)O)C(=O)O
Potency [2]: inactive

O=c1[nH]c(=O)c2nc3ccccc3nc2[nH]1
Potency [2]: inactive

N[C@H](C(=O)O)c1cc(O)cc(O)c1
Potency [2]: inactive | Potency [4]: inactive | Potency [3]: inactive | Potency [6]: inactive

C=C1C(=O)O[C@@H]2[C@H]3O[C@]3(C)CCC=C(C)CC[C@@H]12
Potency [4]: inactive
